Compound activity from PubChem BioAssay.
USP8 inh: blocks human USP8 ubiquitin-rhodamine cleavage; P40818; purified USP8, Ub-rhodamine cleavage fluorescence, 30 min; inhibition, % at 20 µM; 4.2% of 47,000 active; AID 1645853
USP17 block: blocks human USP17 ubiquitin-rhodamine cleavage; A8MUK1; purified USP17, Ub-rhodamine cleavage fluorescence, 3 h; inhibition, % at 50 µM; 6.5% of 47,000 active; AID 1645855
Target sequence (A8MUK1 whole entry, looked up): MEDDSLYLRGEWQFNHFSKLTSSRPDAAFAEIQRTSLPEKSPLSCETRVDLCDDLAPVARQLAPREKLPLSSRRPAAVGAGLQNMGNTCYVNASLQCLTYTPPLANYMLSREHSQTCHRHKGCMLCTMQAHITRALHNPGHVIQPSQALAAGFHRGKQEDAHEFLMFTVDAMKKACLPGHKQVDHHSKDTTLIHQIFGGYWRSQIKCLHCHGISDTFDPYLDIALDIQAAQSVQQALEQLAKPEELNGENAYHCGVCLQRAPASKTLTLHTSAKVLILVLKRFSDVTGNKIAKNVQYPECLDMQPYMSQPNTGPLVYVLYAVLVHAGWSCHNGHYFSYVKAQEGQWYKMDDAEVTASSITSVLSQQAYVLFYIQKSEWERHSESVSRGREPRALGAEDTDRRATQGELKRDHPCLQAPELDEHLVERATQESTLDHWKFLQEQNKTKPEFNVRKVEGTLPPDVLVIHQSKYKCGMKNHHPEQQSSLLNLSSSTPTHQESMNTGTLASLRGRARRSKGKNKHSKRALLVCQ
USP7 block: human USP7 deubiquitinase inhibition | Q93009 | purified USP7, Ub-rhodamine cleavage fluorescence | inhibition, % at 20 µM | 0.3% of 47,000 active | AID 1645854
OTUD3 block: human OTUD3 deubiquitinase inhibition; purified OTUD3, Ub-rhodamine fluorescence, 2 h; inhibition, % at 25 µM; 0.7% of 47,000 active; AID 1645858
USP10 inh: blocks human USP10 ubiquitin-rhodamine cleavage. purified USP10, Ub-rhodamine fluorescence, 60 min. Q14694. 1.1% of 47,000 active. inhibition, % at 20 µM. AID 1645856
UCHL1 inh: inhibitors of human UCHL1 deubiquitinase. inhibition, % at 20 µM. 0.2% of 47,000 active. purified UCHL1, Ub-rhodamine cleavage fluorescence. AID 1645859. P09936
Active calls of the source: *; nt = not tested or not shown. Only some compounds are listed: those with a hit (about 9.2% of all), similar ones and a draw of the others. Rule as the data show it: active = inhibition above about 30%; inactive = the rest.

SMILES | USP8 inh | USP17 block | USP7 block | OTUD3 block | USP10 inh | UCHL1 inh
C=C1CCC2C(C)(CCC=C(C)C)C(OC(C)=O)CCC2(C)C1Cc1c(O)c(C)c(C)oc1=O (configuration not stated) | 15 | 21 | 17 | 12 | 32* | 8
CN(C)c1ccc(C2CC(c3c(O)n(C)c(=O)[nH]c3=O)=Nc3ccccc3S2)cc1 (configuration not stated) | 18 | 65* | 6 | 15 | -2 | -3
O=c1[nH]c(C2CCN(S(=O)(=O)c3ccc(S(=O)(=O)NC4CCCCC4)cc3)CC2)nc2c1nnn2Cc1cccc(F)c1 | -44 | -15 | 0 | -22 | 0 | -7
COc1ccc([C@@H]2CN(S(=O)(=O)c3ccc(F)cc3)C[C@H]2c2ccn[nH]2)cc1 | -4 | -10 | 0 | -13 | 1 | 2
Cn1cc(-c2nc(C(=O)Nc3ccc(C#N)cc3)cs2)c2cccnc21 | 85* | -25 | 10 | -58 | 14 | 2
CCn1c(=O)c(-c2ccc(C(=O)Nc3cc(C)ccc3OC)cc2)nc2cccnc21 | 10 | 37* | 2 | 8 | 0 | -1
CC(NC(=O)CNC(=O)c1ccc2c(c1)OCO2)c1cc2ccccc2o1 (configuration not stated) | -30 | 42* | 6 | -3 | 0 | 1
COCCCn1c(C(N)=O)cc2c(=O)n3cccc(C)c3nc21 | 3 | 40* | 7 | 27 | 4 | 6
COc1ccc(S(=O)(=O)N(C)C)cc1NC(=O)COC(=O)c1ccccc1 | -4 | 43* | 4 | -4 | 4 | 3
COc1ccc(NC(=O)c2cccc(C#N)c2)cc1S(=O)(=O)Nc1ccccc1Cl | 10 | 0 | 1 | -9 | 5 | 1
O=C(Cc1cccc2ccccc12)NCc1ccc2[nH]c3c(c2c1)CCCC3 | -15 | -5 | -12 | -29 | -13 | -6
COc1cc(NC(=O)c2ccccc2)c(OC)cc1NC(=O)Cc1cccc(C(F)(F)F)c1 | -186 | -24 | 1 | -5 | 0 | -4
CC(C)C1=C2C3=CC=C(C=O)C[C@H](O[C@@H]4OC[C@@H](O)[C@H](O)[C@H]4O)[C@@]3(C)CC[C@@]2(C)CC1 | -9 | -18 | -8 | -22 | -12 | -1
Cc1ccc(Nc2nc3c(S(=O)(=O)c4ccccc4)nnn3c3ccccc23)c(C)c1 | 70* | 24 | 17 | -18 | 11 | -1
O=C(NC1CCCCC1)C(c1ccc(O)cc1)N(Cc1ccccc1)C(=O)c1ccc2c(c1)OCCO2 (configuration not stated) | -2 | -3 | -4 | -3 | 1 | 0
O=C(CN1C=NC2=NS(=O)(=O)c3ccccc3N21)NCc1ccccc1F | 16 | 5 | 5 | 6 | 12 | 4
Cc1ccc(NC(=O)Cn2c(-n3nc(C)cc3C)nc3c(c2=O)CCCC3)c(C)c1 | 24 | 59* | 1 | 13 | -3 | 0
COc1cccc(NC(=O)C2C3C=CC4(O3)C2C(=O)N(CCc2ccc(Cl)cc2)C4C(=O)NC2CCCCC2)c1 (configuration not stated) | 50* | 6 | 7 | 9 | 35* | 2
COc1ccc(C)cc1NC(=O)CCn1cnc2ccccc2c1=O | 7 | -6 | 4 | 11 | 2 | 3
O=C(Nc1cccc(Cl)c1)N1CCC(c2cc(-c3ccco3)n[nH]2)CC1 | 80* | 64* | -7 | 33* | -5 | -12
O=c1[nH]c(-c2ccncc2)nc2c1CCN(Cc1cccn1-c1cccnc1)C2 | 58* | 0 | -47 | -37 | -3 | -33
COc1ccc(O)c(C(=O)c2cc(C#N)c(=O)n(-c3cccc(C(F)(F)F)c3)c2)c1 | 65* | 17 | -150 | -15 | -3 | -159
COc1ccc(CC(=O)NCC(=O)N2CCC3(CC2)NCCc2[nH]cnc23)cc1 | 34* | -30 | 0 | -50 | -6 | -1
COc1cccc(-c2nc3c(s2)CNCC3)c1 | 10 | -6 | -11 | -6 | -6 | 0
Cc1nc2cc(N3CCCC(C(=O)NCCN4CCCC4)C3)cnc2nc1C (configuration not stated) | -98 | -152 | -48 | -131 | -8 | -43
CC(C)CC(=O)Nc1scc(-c2ccccc2)c1C(=O)Nc1ccccc1F | 15 | nt | 10 | 20 | 6 | 2
